Results from PubChem BioAssay AID1851 (National Center for Advancing Translational Sciences (NCATS), 2009).
Values joined by “and” are separate entries in the source; they are usually repeats but may differ in a detail not shown here. Equal entries are not always repeated. Screen size: about 16,000 compounds; about 5,700 (36%) were called active. Inconclusive results (about 24%) are left out. This is one part of the list. Values without a mark were called inactive. Calls come from the whole dose curve; as a rule, active = well fitted curve in the direction sought with a large enough effect; inconclusive = small, poorly fitted or top-dose-only effect, or effect the other way; inactive = no such curve, though single readings can be large or run the other way.

Target: Cytochrome P450 1A2 (Homo sapiens) (UniProt P05177)
Assay: Cytochrome panel assay with activity outcomes
Settings: recombinant CYP, pro-luciferin dealkylation, luminescence, p450-cyp1a2; series mostly up to 57.1 µM
% is set by controls: 0 for no effect and ±100 for the full control effect.

Cytochrome P450 1A2 (Homo sapiens), sequence (P05177 whole entry, looked up): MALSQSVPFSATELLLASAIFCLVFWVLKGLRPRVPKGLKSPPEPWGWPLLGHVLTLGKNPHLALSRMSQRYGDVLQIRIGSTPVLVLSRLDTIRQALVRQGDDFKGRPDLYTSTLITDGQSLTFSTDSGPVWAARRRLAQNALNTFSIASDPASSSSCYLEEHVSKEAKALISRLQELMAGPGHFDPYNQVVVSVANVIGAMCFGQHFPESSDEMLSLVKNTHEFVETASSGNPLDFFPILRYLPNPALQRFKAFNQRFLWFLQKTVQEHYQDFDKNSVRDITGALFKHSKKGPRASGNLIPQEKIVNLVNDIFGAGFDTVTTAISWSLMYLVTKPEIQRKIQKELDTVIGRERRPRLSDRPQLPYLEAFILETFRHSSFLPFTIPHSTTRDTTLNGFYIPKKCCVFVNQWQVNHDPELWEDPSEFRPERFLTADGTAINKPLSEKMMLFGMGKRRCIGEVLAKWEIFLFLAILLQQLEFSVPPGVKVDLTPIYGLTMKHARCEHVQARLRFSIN

Compound | AC50 | activity, negative = inhibition
O=c1c2ccccc2nc(-c2ccc(Br)cc2)n1Cc1ccccc1 | 10 µM (active) | 
Cc1cc(C)c(NC(=O)C[C@H](CC(=O)O)c2cccc3ccccc23)c(C(=O)N2CCC3(CCCC3)CC2)c1 | inactive | 
Cc1cc(N)c2ccccc2[n+]1CCCCCCCCCC[n+]1c(C)cc(N)c2ccccc21 | inactive | 
O=C(NNC(=O)C1CC(c2cccnc2)=NO1)Nc1cccc(F)c1 (stereo unspecified) | 14.1 µM (active) | 
CCc1c2c(nc3cccc(C(C)C)c13)-c1cccc(=O)n1C2 | 0.501 µM (active) | 
COC(Cn1c(C)c(C(C)=O)c(C(C)=O)c1C)OC | inactive | 
CN1CCN(NC(=O)c2cccc(F)c2)CC1 | inactive | 
CN1CCN(CCCNC(=O)C2CCN(c3nnc(-n4cccc4)s3)CC2)CC1 | inactive | 
Cc1cc2cccc(C)c2nc1SCC(=O)N(C)c1nc(-c2ccccc2)cs1 | inactive | 
Fc1cccc(F)c1C(Nc1nncs1)Nc1nncs1 |  | 12.3% [at 2.29 µM]
O=c1n(-c2ccccc2)c(=O)n2n1CC[C@H]1/C(=N\OC[C@@H](O)COCc3ccco3)[C@H]3O[C@@H]3[C@@H](O)[C@@H]12 |  | -3.26% [at 11.4 µM] and -7.74% [at 11.4 µM]
COc1ccc(O[C@H]2C=C[C@@H](c3ccccc3)O[C@H]2COC(=O)CC/C(C)=N\O[C@@H](C)c2cn([C@H](CO)Cc3ccccc3)nn2)cc1 |  | -0.286% [at 11.4 µM] and -5.55% [at 11.4 µM]
COc1ccc(-c2cc(C(=O)O)c3c(C)nn(-c4ccccn4)c3n2)cc1 | inactive | 
CC(C)(CC(=O)Nc1ccccc1)C(=O)O |  | -15.9% [at 11.4 µM]
N#Cc1ccc(CN2CCC3(CC2)CCN(S(=O)(=O)c2ccccc2)CC3)cc1 | inactive | 
Cc1c(NC(=O)CN2CCN(c3ccccc3)CC2)c(=O)n(-c2ccccc2)n1C | inactive | 
CCOc1cc(/C=C2/SC(=O)N(CC(=O)N3CCc4ccccc4C3)C2=O)ccc1OCC(=O)O | inactive | 
CC1CCc2cc(F)ccc2N1C(=O)CSc1nnc2c(n1)[nH]c1ccc(F)cc12 (stereo unspecified) | 0.501 µM (active) | 
CCOc1cc(CNc2ccc(OC)cc2)cc(Br)c1OCC(=O)NC(C)(C)C | 11.2 µM (active) | 
CC(=O)Nc1nc2ccccc2n1Cc1ccccc1 | 14.1 µM (active) | 
CO[C@@H](C(C)C)[C@@H](C)[C@@H]1OC(=O)C[C@@H]1O |  | -5.03% [at 11.4 µM]

Compound | AC50 | activity, negative = inhibition
Cc1ccc(/C=C2\OC(=O)c3ccccc32)cc1 | 0.794 µM (active) | 
CC(O)(CS(=O)(=O)Cc1ccccc1Cl)C(=O)Nc1cccc(C(F)(F)F)c1 (stereo unspecified) | inactive | 
COc1cccc(Nc2ncc3ncc(=O)n(C)c3n2)c1 | 1.58 µM (active) | 
CC(=O)N[C@@H](C(=O)O)C(C)(C)SN=O | inactive | 
CS(=O)(=O)Nc1c(O)ccc2c1CCC[C@H]2C1=NCCN1 | inactive | 
Cc1cccc(OCC(=O)N/N=C\C=C\c2ccc3c(c2)OCO3)c1C | 5.01 µM (active) | 
O=C(CSc1ccccn1)Nc1nc2ccc(Br)cc2s1 | 2.51 µM (active) | 
CC(C)c1ccc(C(=O)CC2(O)C(=O)N(CN3CCOCC3)c3ccccc32)cc1 (stereo unspecified) | inactive | 
O=C(c1ccccc1)c1nc2ccccc2n(CCCn2c(=O)c(C(=O)c3ccccc3)nc3ccccc32)c1=O | inactive | 
COc1ccc2[nH]cc(CCNc3ncncc3-c3cccnc3)c2c1 | 0.316 µM (active) | 
Cc1ccc(SCCNC(=S)Nc2ccc(C)c(C)c2)cc1 | 11.2 µM (active) | 
CC1=C(C(=O)OCc2ccccc2)C(c2ccccc2)NC(=O)N1CCCCCC(=O)O (stereo unspecified) | 20 µM (active) | 
CC1(C)OC(=O)C(=CNc2cccc(O)c2)C(=O)O1 | 12.6 µM (active) | 
O=C(OCCN1CCCCC1)c1c[nH]c2ccccc12 | 12.6 µM (active) and 15.8 µM (active) | 
Cc1cc2nc(C)n(CCCN)c2cc1C | 12.6 µM (active) | 
C[C@H](N)CCCC(C)(C)O |  | -3.97% [at 25.6 µM]
N=C(N)SCc1nc(-c2ccc(Cl)cc2)no1 | 1.26 µM (active) | 
CC(C)c1nnc(NC(=O)c2sc3ccccc3c2Cl)s1 | 10 µM (active) | 
Cn1ccnc1SCC(=O)Nc1sccc1C#N | 3.16 µM (active) | 
CC(C)C(=O)NCCCc1ccccc1 | inactive | 
COc1ccc(S(=O)(=O)NCCC(=O)NC(C)c2ccccc2)cc1 (stereo unspecified) | inactive | 

Compound | AC50 | activity, negative = inhibition
O=C(/C=C/c1ccco1)NC(=S)Nc1ccc(N2CCOCC2)c(Cl)c1 | inactive | 
N/C(=N\OC(=O)c1cc(-c2ccccc2)nc2ccccc12)c1ccc(Cl)cc1 | 11.2 µM (active) | 
CCOC(=O)CSC1=NC(=O)/C(=C\c2ccc(OC(C)=O)cc2)S1 | 25.1 µM (active) | 
COc1ccc(NC(=O)N2CCCC3(CCNCC3)C2)cc1 | inactive | 
N#CCCn1c(=O)c(CCc2ccccc2)nc2cnc(Nc3ccccc3)nc21 | inactive | 
COc1ccc(C(=O)N2CCC3(CCCN(C)C3)CC2)cc1 | inactive | 
CN(Cc1ccco1)c1ccnc(-c2cccc(NS(C)(=O)=O)c2)n1 | 1.26 µM (active) | 
Cc1ccc(C(c2ccc(C)o2)c2cccc([N+](=O)[O-])c2O)o1 | 11.2 µM (active) | 
CC(NC(=O)C1(C)CC1(Br)Br)C(C)(C)C (stereo unspecified) | inactive | 
O=C(CCCN1CCC(O)(c2cccc(C(F)(F)F)c2)CC1)c1ccc(F)cc1 | inactive | 
Cc1nc(SC2CC(=O)N(c3ccc([N+](=O)[O-])cc3)C2=O)nc2c1CCCC2 (stereo unspecified) | inactive | 
COc1cccc(Nc2ncc3nc(C)c(=O)n(C)c3n2)c1 | 1 µM (active) | 
CCn1c(SCc2ccc(C#N)cc2)nnc1-c1ccc(S(=O)(=O)N2CCCCC2)cc1 | inactive | 
CSc1nnc(-c2ccc(Cl)cc2Cl)o1 | 2.51 µM (active) | 
COc1ccc(CN(C(=O)Cc2cccs2)C(C(=O)NC2CCCC2)c2ccncc2)cc1 (stereo unspecified) | inactive | 
c1ncc(-c2ccc3c(c2)OCO3)c(NCCc2cnc[nH]2)n1 | 0.398 µM (active) | 
COc1ccc(OC)c(Nc2nc(-c3sc(NC(=O)c4ccccc4)nc3C)cs2)c1 | inactive | 
c1ccc(-c2noc(CSc3nnnn3C3CCCCC3)n2)cc1 | 2.24 µM (active) | 
O=[N+]([O-])c1cccc2c(Br)[nH]nc12 | 0.126 µM (active) | 
